Assay results: PubChem BioAssay (EPA / NIEHS)
The source made the active and inactive calls. The calls were made as follows: active = hit-call score of the fitted dose curve at least 0.9, where 1 is the maximum; inactive = score below 0.9.

Legend:
Conditions in all cases: mRNA level, 48 h; actives raise or lower the signal
[1] = read-out: Broad substrate specificity ATP-binding cassette transporter ABCG2 (Homo sapiens) (UniProt Q9UNQ0); assay: LTEA_HepaRG_ABCG2: Life Technologies and Expression Analysis (LTEA) Assay for ABC Transporter (ABCG2) using HepaRG (AID 2283465)
Summary of the method: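 Read-out is ABCG2 mRNA induction or loss quantified by qRT-PCR after 48 h chemical treatment of human HepaRG cells, normalized to three housekeeping genes. Concentrations reached 100 uM top in half-log steps; fitting was bidirectional against 0.5% DMSO.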

[2] = read-out: ATP-citrate lyase (ACLY), ACLY (gene 47); assay: LTEA_HepaRG_ACLY: Life Technologies and Expression Analysis (LTEA) Assay for ATP-citrate lyase (ACLY) using HepaRG (AID 2283466)
Summary of the method: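 HepaRG, 48 h exposure, 8-pt half-log dilutions (top 100 uM), 0.5% DMSO. Readout: ACLY mRNA, TaqMan qRT-PCR, housekeeping-normalized (ACTB/GAPDH/POLR2A). Bidirectional curve fit vs DMSO.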

[3] = read-out: Peroxisomal acyl-coenzyme A oxidase 1 (ACOX1) gene, ACOX1 (gene 51); assay: LTEA_HepaRG_ACOX1: Life Technologies and Expression Analysis (LTEA) Assay for Peroxisomal acyl-coenzyme A oxidase 1 (ACOX1) gene using HepaRG (AID 2283467)
Summary of the method: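 Measured by qRT-PCR against three housekeeping genes: ACOX1 transcript change in human HepaRG cells after 48 h dosing. Concentrations ran up to 100 uM in half-log steps. Curves were fitted bidirectionally relative to 0.5% DMSO.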

[4] = read-out: Alkaline Phosphatase, Placental (ALPP) gene, ALPP (gene 250); assay: LTEA_HepaRG_ALPP: Life Technologies and Expression Analysis (LTEA) Assay for Alkaline Phosphatase, Placental (ALPP) gene using HepaRG (AID 2283468)
Summary of the method: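 HepaRG cells plated 48 h, then exposed in duplicate for 48 h in serum-free induction medium to 8-point half-log series from 100 uM in 0.5% DMSO. ALPP mRNA by TaqMan qRT-PCR, normalized to ACTB/GAPDH/POLR2A; bidirectional fit versus DMSO.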

[5] = read-out: Bcl-2 (BAD) gene, BAD (gene 572); assay: LTEA_HepaRG_BAD: Life Technologies and Expression Analysis (LTEA) Assay for Bcl-2 (BAD) gene using HepaRG (AID 2283469)
Summary of the method: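 BAD transcript change, measured by qRT-PCR against three housekeeping genes and fitted in both directions relative to 0.5% DMSO, after 48 h chemical treatment of human HepaRG liver cells at concentrations up to 100 uM.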

[6] = read-out: Bcl-2 (BAX) gene, BAX (gene 581); assay: LTEA_HepaRG_BAX: Life Technologies and Expression Analysis (LTEA) Assay for Bcl-2 (BAX) gene using HepaRG (AID 2283470)
Summary of the method: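 Differentiated human HepaRG cells, plated 48 h then switched to serum-free induction medium, were exposed 48 h to 8 half-log concentrations up to 100 uM in 0.5% DMSO; BAX mRNA measured by qRT-PCR, normalized to ACTB, GAPDH, POLR2A.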

[7] = read-out: adenosine kinase (ADK) gene, ADK (gene 132); assay: LTEA_HepaRG_ADK: Life Technologies and Expression Analysis (LTEA) Assay for adenosine kinase (ADK) gene using HepaRG (AID 2283471)
Summary of the method: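 ADK expression quantified by qRT-PCR, normalised to three housekeeping genes, after 48 h exposure of HepaRG cells to eight concentrations (top 100 uM, half-log steps, duplicate, 0.5% DMSO). Up- or down-regulation fitted relative to vehicle.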

[8] = read-out: Alpha-fetoprotein (AFP) gene, AFP (gene 174); assay: LTEA_HepaRG_AFP: Life Technologies and Expression Analysis (LTEA) Assay for Alpha-fetoprotein (AFP) gene using HepaRG (AID 2283472)
Summary of the method: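 Human HepaRG cells plated 48 h, then switched to serum-free induction medium and exposed in duplicate for 48 h to 8-point half-log series from 100 uM in 0.5% DMSO. AFP mRNA by qRT-PCR, normalized to ACTB, GAPDH, POLR2A; bidirectional fit versus DMSO.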

[9] = read-out: BCL2L11 (gene 10018); assay: LTEA_HepaRG_BCL2L11: Life Technologies and Expression Analysis (LTEA) Assay for Bcl-2 (BCL2L11) gene using HepaRG (AID 2283473)
Summary of the method: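 Differentiated human HepaRG cells were exposed 48 h in serum-free induction medium to eight half-log concentrations up to 100 uM in 0.5% DMSO, in duplicate. BCL2L11 mRNA was quantified by TaqMan qRT-PCR, normalized to ACTB, GAPDH and POLR2A; induction or repression fitted versus DMSO.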

[10] = read-out: Apolipoprotein A-V (APOA5) gene, APOA5 (gene 116519); assay: LTEA_HepaRG_APOA5: Life Technologies and Expression Analysis (LTEA) Assay for Apolipoprotein A-V (APOA5) gene using HepaRG (AID 2283474)
Summary of the method: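 Differentiated HepaRG cells in serum-free induction medium, exposed 48 h in duplicate to eight half-log concentrations topping at 100 uM (0.5% DMSO). APOA5 mRNA by Fluidigm TaqMan qRT-PCR, normalized to ACTB, GAPDH and POLR2A; bidirectional fit versus DMSO.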

[11] = read-out: Apoptosis regulator Bcl-2 (Homo sapiens) (UniProt P10415); assay: LTEA_HepaRG_BCL2: Life Technologies and Expression Analysis (LTEA) Assay for Bcl-2 gene using HepaRG (AID 2283475)
Summary of the method: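 Differentiated HepaRG cells in serum-free induction medium were exposed for 48 h to eight half-log concentrations up to 100 uM in 0.5% DMSO, in duplicate. BCL2 mRNA was quantified by TaqMan qRT-PCR normalised to ACTB, GAPDH and POLR2A, with bidirectional fitting versus DMSO.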

[12] = read-out: Bcl-2 (BID) gene, BID (gene 637); assay: LTEA_HepaRG_BID: Life Technologies and Expression Analysis (LTEA) Assay for Bcl-2 (BID) gene using HepaRG (AID 2283476)
Summary of the method: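 Differentiated HepaRG cells in serum-free induction medium were exposed in duplicate for 48 h to eight half-log concentrations up to 100 uM in 0.5% DMSO. BID mRNA was quantified by qRT-PCR, normalized to ACTB, GAPDH and POLR2A.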

[13] = read-out: Caspase-3 (Homo sapiens) (UniProt P42574); assay: LTEA_HepaRG_CASP3: Life Technologies and Expression Analysis (LTEA) Assay for cysteine-aspartic acid protease (CASP3) using HepaRG (AID 2283477)
Summary of the method: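 Differentiated HepaRG cells, plated 48 h, were treated in duplicate in serum-free induction medium for 48 h with eight half-log concentrations up to 100 uM in 0.5% DMSO. CASP3 mRNA measured by qRT-PCR, normalized to ACTB, GAPDH, POLR2A.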

[14] = read-out: Cytochrome P450 (CYP24A1), CYP24A1 (gene 1591); assay: LTEA_HepaRG_CYP24A1: Life Technologies and Expression Analysis (LTEA) Assay for Cytochrome P450 (CYP24A1) using HepaRG (AID 2283478)
Summary of the method: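 HepaRG cells plated 48 h, then exposed in duplicate in serum-free induction medium for 48 h to 8-point half-log series from 100 uM in 0.5% DMSO. CYP24A1 mRNA by Fluidigm qRT-PCR, normalized to ACTB, GAPDH, POLR2A; bidirectional fit versus DMSO.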

[15] = read-out: Cytochrome P450 (CYP1A2), CYP1A2 (gene 1544); assay: LTEA_HepaRG_CYP1A2: Life Technologies and Expression Analysis (LTEA) Assay for Cytochrome P450 (CYP1A2) using HepaRG (AID 2283479)
Summary of the method: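 Differentiated human HepaRG cells in serum-free induction medium exposed 48 hours in duplicate to 8 half-log concentrations from 100 uM, 0.5% DMSO. CYP1A2 mRNA quantified by qRT-PCR, normalized to ACTB, GAPDH and POLR2A; bidirectional fitting versus DMSO.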

[16] = read-out: cysteine-aspartic acid protease (CASP8), CASP8 (gene 841); assay: LTEA_HepaRG_CASP8: Life Technologies and Expression Analysis (LTEA) Assay for cysteine-aspartic acid protease (CASP8) using HepaRG (AID 2283480)
Summary of the method: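 HepaRG, 48 h exposure, duplicate wells; 8 conc, half-log from 100 uM, 0.5% DMSO. Serum-free induction medium. CASP8 mRNA by TaqMan qRT-PCR, norm. ACTB/GAPDH/POLR2A; gain/loss fitted vs DMSO.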

[17] = read-out: Cytochrome P450 (CYP2B6), CYP2B6 (gene 1555); assay: LTEA_HepaRG_CYP2B6: Life Technologies and Expression Analysis (LTEA) Assay for Cytochrome P450 (CYP2B6) using HepaRG (AID 2283481)
Summary of the method: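 Differentiated human HepaRG cells in serum-free induction medium, dosed in duplicate for 48 h over 8 half-log concentrations topping at 100 uM (0.5% DMSO). CYP2B6 mRNA measured by TaqMan qRT-PCR, normalized to ACTB, GAPDH, POLR2A; bidirectional fit versus DMSO.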

[18] = read-out: Cytochrome P450 2C19 (Homo sapiens) (UniProt P33261); assay: LTEA_HepaRG_CYP2C19: Life Technologies and Expression Analysis (LTEA) Assay for CYP2C19 using HepaRG (AID 2283482)
Summary of the method: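 Differentiated HepaRG cells in serum-free induction medium exposed 48 h in duplicate, 8 concentrations from 100 uM by half-log steps in 0.5% DMSO. CYP2C19 mRNA measured by TaqMan qRT-PCR, normalized to ACTB, GAPDH, POLR2A. Bidirectional fit versus DMSO.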

[19] = read-out: CYP2C8 (gene 1558); assay: LTEA_HepaRG_CYP2C8: Life Technologies and Expression Analysis (LTEA) Assay for CYP2C8 using HepaRG (AID 2283483)
Summary of the method: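 CYP2C8 mRNA induction or loss, by qRT-PCR normalized to ACTB/GAPDH/POLR2A, is read in HepaRG cells after 48 h treatment. Concentrations run from 100 uM down in half-log dilutions, with 0.5% DMSO as vehicle and baseline.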

[20] = read-out: CYP2C9 (gene 1559); assay: LTEA_HepaRG_CYP2C9: Life Technologies and Expression Analysis (LTEA) Assay for CYP2C9 using HepaRG (AID 2283484)
Summary of the method: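 Cells plated 48 h, switched to serum-free induction medium, then treated in duplicate for 48 h at eight concentrations (max 100 uM, 0.5% DMSO). RNA then analysed by qRT-PCR for CYP2C9; curves fitted in both directions relative to DMSO.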

Cytochrome P450 2C19 (Homo sapiens), sequence (P33261 whole entry, looked up): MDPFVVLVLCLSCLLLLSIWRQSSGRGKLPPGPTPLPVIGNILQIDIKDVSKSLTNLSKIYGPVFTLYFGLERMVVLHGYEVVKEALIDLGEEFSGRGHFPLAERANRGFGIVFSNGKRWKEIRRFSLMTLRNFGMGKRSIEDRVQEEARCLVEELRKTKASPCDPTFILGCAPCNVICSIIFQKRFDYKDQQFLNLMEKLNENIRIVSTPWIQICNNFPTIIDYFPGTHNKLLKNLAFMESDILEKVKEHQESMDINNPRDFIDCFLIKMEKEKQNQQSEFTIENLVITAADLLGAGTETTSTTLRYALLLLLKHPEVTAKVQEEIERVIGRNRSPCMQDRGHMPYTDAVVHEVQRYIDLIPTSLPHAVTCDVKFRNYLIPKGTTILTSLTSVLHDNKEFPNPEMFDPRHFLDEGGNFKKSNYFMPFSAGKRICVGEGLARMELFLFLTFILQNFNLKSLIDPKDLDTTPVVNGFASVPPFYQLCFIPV
Caspase-3 (Homo sapiens), sequence (P42574 whole entry, looked up): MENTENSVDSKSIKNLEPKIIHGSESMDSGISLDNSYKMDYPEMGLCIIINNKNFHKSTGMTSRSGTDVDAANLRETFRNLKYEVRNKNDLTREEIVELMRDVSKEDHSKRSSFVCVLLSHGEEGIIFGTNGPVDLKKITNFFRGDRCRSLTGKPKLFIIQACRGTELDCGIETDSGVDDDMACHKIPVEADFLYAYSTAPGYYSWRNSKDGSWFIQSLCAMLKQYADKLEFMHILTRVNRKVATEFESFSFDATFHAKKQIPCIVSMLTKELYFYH
Apoptosis regulator Bcl-2 (Homo sapiens), sequence (P10415 whole entry, looked up): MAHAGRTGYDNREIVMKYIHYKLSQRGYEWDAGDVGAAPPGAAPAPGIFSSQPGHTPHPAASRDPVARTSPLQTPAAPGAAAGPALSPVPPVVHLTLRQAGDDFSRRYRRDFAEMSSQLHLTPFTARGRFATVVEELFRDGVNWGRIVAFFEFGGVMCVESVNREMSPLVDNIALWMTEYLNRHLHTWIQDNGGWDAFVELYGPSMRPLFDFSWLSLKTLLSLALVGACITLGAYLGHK
Broad substrate specificity ATP-binding cassette transporter ABCG2 (Homo sapiens), sequence (Q9UNQ0 whole entry, looked up): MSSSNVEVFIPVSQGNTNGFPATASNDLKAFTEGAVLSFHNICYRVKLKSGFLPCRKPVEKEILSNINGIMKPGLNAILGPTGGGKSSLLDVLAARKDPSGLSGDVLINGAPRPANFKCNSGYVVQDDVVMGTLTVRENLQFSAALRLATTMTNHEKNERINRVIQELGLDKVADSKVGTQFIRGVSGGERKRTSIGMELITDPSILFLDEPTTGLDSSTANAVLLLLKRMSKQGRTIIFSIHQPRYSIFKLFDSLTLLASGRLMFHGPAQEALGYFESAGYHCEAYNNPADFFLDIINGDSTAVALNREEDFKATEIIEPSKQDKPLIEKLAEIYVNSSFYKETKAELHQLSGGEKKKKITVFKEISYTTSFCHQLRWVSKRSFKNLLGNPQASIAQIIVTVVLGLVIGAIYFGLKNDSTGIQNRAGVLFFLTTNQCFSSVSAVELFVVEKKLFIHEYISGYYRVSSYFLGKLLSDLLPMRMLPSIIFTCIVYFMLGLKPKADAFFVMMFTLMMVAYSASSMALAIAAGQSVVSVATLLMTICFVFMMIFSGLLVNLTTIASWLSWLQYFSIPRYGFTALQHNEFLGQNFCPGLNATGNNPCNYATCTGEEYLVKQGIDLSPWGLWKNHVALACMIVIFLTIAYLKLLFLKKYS

CCN(CC)C(=S)SSC(=S)N(CC)CC
outcome [1]: inactive | outcome [2]: inactive | outcome [3]: inactive | outcome [4]: inactive | outcome [5]: inactive | outcome [6]: inactive | outcome [7]: inactive | outcome [8]: inactive | outcome [9]: inactive | outcome [10]: inactive | outcome [11]: inactive | outcome [12]: inactive | outcome [13]: inactive | outcome [14]: inactive | AC50 [15]: 75.2 µM (active) | outcome [16]: inactive | AC50 [17]: 16.8 µM (active) | outcome [18]: inactive | outcome [19]: inactive | outcome [20]: inactive

Cc1ccc(S(=O)(=O)NC(=O)NN2CCCCCC2)cc1
outcome [1]: inactive | outcome [2]: inactive | outcome [3]: inactive | AC50 [4]: 0.161 µM (active) | outcome [5]: inactive | outcome [6]: inactive | outcome [7]: inactive | outcome [8]: inactive | outcome [9]: inactive | outcome [10]: inactive | outcome [11]: inactive | outcome [12]: inactive | outcome [13]: inactive | outcome [16]: inactive

Cc1nc(-c2ccccn2)ncc1C(=O)Nn1cc(C)c2cc(F)ccc21
outcome [1]: inactive | outcome [2]: inactive | outcome [3]: inactive | AC50 [4]: 82.3 µM (active) | outcome [5]: inactive | outcome [6]: inactive | outcome [7]: inactive | AC50 [8]: 50 µM (active) | outcome [9]: inactive | AC50 [10]: 80.6 µM (active) | outcome [11]: inactive | outcome [12]: inactive | outcome [13]: inactive | outcome [14]: inactive | outcome [15]: inactive | outcome [16]: inactive | AC50 [17]: 0.168 µM (active) | AC50 [18]: 1.02 µM (active) | outcome [19]: inactive | AC50 [20]: 75.6 µM (active)

CC(C)C(=O)Nc1ccc([N+](=O)[O-])c(C(F)(F)F)c1
outcome [1]: inactive | AC50 [2]: 17.6 µM (active) | AC50 [3]: 72.4 µM (active) | AC50 [4]: 50 µM (active) | outcome [5]: inactive | AC50 [6]: 50 µM (active) | outcome [7]: inactive | AC50 [8]: 58.5 µM (active) | outcome [9]: inactive | AC50 [10]: 65.9 µM (active) | AC50 [11]: 90.3 µM (active) | outcome [12]: inactive | outcome [13]: inactive | outcome [14]: inactive | AC50 [15]: 14.9 µM (active) | outcome [16]: inactive | AC50 [17]: 63.2 µM (active) | AC50 [18]: 77.3 µM (active) | AC50 [19]: 15.8 µM (active) | AC50 [20]: 66 µM (active)

NNC(=O)c1ccncc1
outcome [1]: inactive | outcome [2]: inactive | outcome [3]: inactive | outcome [4]: inactive | outcome [5]: inactive | outcome [6]: inactive | outcome [7]: inactive | outcome [8]: inactive | outcome [9]: inactive | outcome [10]: inactive | outcome [11]: inactive | outcome [12]: inactive | outcome [13]: inactive | outcome [14]: inactive | outcome [15]: inactive | outcome [16]: inactive | AC50 [17]: 10.4 µM (active) | outcome [18]: inactive | outcome [19]: inactive | outcome [20]: inactive
